# Hits are enriched below; roughly 17% of the tested compounds scored in any of these assays.
# TDP1 cell noCPT – qHTS for Inhibitors of human tyrosyl-DNA phosphodiesterase 1 (TDP1): qHTS in cells in absence of CPT; DT40 Tdp1-/- hTDP1 cells, no CPT, ATP luminescence, 48 h; Potency, µM (highest dose often 46.2 µM), without a hit: at the top dose activity change, negative = growth inhibition, actives largely listed as inhibitors; hit rate 15% among 420,000; AID 686978, 2013; also: % is scaled to controls: 0 for no effect and ±100 for the full control effect; nearly all actives have a fitted effect of over 55% in size
#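 Chicken DT40 Tdp1-/- cells stably complemented with human TDP1 were seeded at 400 cells/well with DMSO in place of 20 nM camptothecin. After compound pinning, cells grew at least 48 hr at 37 °C; viability read by CellTiter-Glo luminescence.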
# TDP1 cell CPT – growth inhibition of DT40 Tdp1-/-;hTDP1 cells with camptothecin (screen for TDP1 inhibitors) | chicken DT40 Tdp1-/-;hTDP1 cells + 20 nM CPT, ATP luminescence, 48 h | Potency, µM (top dose mostly 46.2 µM), inactives show top-dose activity change, negative = growth inhibition, usual class: inhibitors | hit rate 12% among 420,000 | AID 686979; also: % is scaled to controls: 0 for no effect and ±100 for the full control effect; nearly all actives have a fitted effect of over 55% in size
#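 Chicken DT40 Tdp1-/- cells stably complemented with human TDP1 were seeded at 400 cells/well in medium containing 20 nM camptothecin, exposed to pin-transferred compounds, and grown at 37 °C for at least 48 hr. Viability was read as ATP luminescence.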
# ClpP mod – qHTS Assay for Activators of ClpP | ATP-dependent Clp protease proteolytic subunit (Bacillus subtilis (strain 168)), P80244 | purified B. subtilis ClpP, FRET peptide cleavage, 20 min | Potency, µM (highest dose often 57.5 µM), inactives show at the highest dose activity change, negative = active | hit rate 1.9% among 340,000 | AID 651965, 2013; active = well fitted falling curve with a large enough effect; inconclusive = small, poorly fitted or top-dose-only effect; inactive = no such curve, though single readings can be large or run the other way; also: the source files actives as falling curves though it sought activators and does not explain the sign; nearly all actives have a fitted effect of over 65% in size
#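 Purified B. subtilis ClpP, 10 microg/mL final in Tris/HCl pH8 with KCl, BSA, glycerol and Tween-20, cleaved an Abz/nitrotyrosine-quenched decapeptide. Fluorescence (ex 320, em 430) was read at 0 and 20 min at room temperature. Delta was normalized to 5.8 microM ADEP and DMSO/no-enzyme controls.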
# TDP1 block – TDP1 (human) enzyme inhibition; Q9NUW8; recombinant TDP1, AlphaScreen DNA substrate cleavage; Potency, µM (top dose mostly 130 µM), for inactives: top-dose activity change, negative = inhibition, hits mostly inhibitors; hit rate 0.28% among 350,000; AID 485290; also: % is scaled to controls: 0 for no effect and ±100 for the full control effect; nearly all actives have a fitted effect of over 40% in size
# Target sequence (Q9NUW8 whole entry, looked up): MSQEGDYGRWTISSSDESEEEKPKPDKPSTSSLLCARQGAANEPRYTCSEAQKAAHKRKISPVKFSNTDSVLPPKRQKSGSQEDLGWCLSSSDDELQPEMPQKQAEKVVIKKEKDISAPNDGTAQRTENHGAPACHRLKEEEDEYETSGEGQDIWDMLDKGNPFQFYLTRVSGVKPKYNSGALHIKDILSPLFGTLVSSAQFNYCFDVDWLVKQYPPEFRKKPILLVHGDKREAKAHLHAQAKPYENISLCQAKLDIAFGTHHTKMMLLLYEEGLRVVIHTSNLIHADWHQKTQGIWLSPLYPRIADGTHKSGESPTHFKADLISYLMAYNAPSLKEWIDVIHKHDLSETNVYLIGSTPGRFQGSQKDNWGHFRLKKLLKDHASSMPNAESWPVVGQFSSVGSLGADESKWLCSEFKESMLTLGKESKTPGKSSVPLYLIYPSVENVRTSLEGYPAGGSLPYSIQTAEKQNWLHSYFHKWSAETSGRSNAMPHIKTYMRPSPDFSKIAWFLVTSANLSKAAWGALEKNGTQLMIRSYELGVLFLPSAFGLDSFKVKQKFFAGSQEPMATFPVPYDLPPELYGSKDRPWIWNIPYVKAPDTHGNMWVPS
#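 E. coli-derived human Tdp1, 1 nM final. Cpd preinc 15 min RT; substrate 15 nM final, 5 min RT; AS bead mix 10 ug/ml final, 10 min RT. Signal loss = tyrosine-FITC cleavage. No-enzyme wells = max signal.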
# Numbers without * were called inactive; ? = inconclusive; / = not tested or not shown; [ ] = remark or other dose. Unless noted, calls follow the shape of the dose curve; as a rule, active = well fitted curve in the direction sought with a large enough effect; inconclusive = small, poorly fitted or top-dose-only effect, or another doubt; inactive = no such curve, though single readings can be large; an effect the other way counts as inactive or inconclusive. Potency is read from the fitted curve at half-maximal effect.
SMILES,TDP1 cell noCPT,TDP1 cell CPT,ClpP mod,TDP1 block
CCN(CC)CCNC(=O)c1ccc(NC(=O)c2ccccc2-c2ccc(C(F)(F)F)cc2)cc1,?,18µM*,/,/
O=C(CCSc1ccc(Cl)cc1)N1CCN(c2ncccn2)CC1,?,13µM*,-8%,3%
Cc1ccc(N2C3=C(C(=O)CC(C)(C)C3)C(c3cn(C)nc3C)C3=C2CC(C)(C)CC3=O)cc1,13µM*,15µM*,4%,/
COC(=O)Nc1ccc(S(=O)(=O)N(C)C)cc1,-13%,?,0%,0%
CCN1CCN(c2ccc(S(=O)(=O)N3CCCCC3)cc2NC(=O)c2cc3ccccc3o2)CC1,16µM*,?,16µM*,4%
Cc1ccc(S(=O)(=O)N2c3ccccc3OC(C(=O)OC(C)(C)C)(C(=O)OC(C)(C)C)C2CC(=O)c2ccccc2)cc1 (stereo unspecified),5.8µM*,6.5µM*,-2%,/
COc1cccc(C(=O)Nc2nnc(S(=O)(=O)N3CCCc4ccccc43)s2)c1,?,?,-5%,5%
Cc1ccc(C(=O)N2CCN(c3ccc(F)cc3)CC2)cc1NC(=O)c1nsc2ccccc12,21µM*,16µM*,-3%,5%
COc1ccc(CC(=O)Nc2cc(-c3nc4cccnc4s3)ccc2C)cc1,?,?,-7%,4%
CCN(C(=O)CSc1nccc(=O)[nH]1)C1CCCCC1,6%,-25%,-3%,-1%
O=C(CSc1nc2c(c(=O)[nH]1)CN(Cc1ccc3c(c1)OCO3)CC2)Nc1cccc(Cl)c1,?,?,1%,9%
COc1ccc(NC(=O)N(C)C[C@H]2Oc3c(NC(=O)c4ccncc4)cccc3C(=O)N([C@H](C)CO)C[C@@H]2C)cc1,-1%,0.023µM*,4%,0%
O=C1NC(=O)C(Cc2ccccc2)(C2CCN(Cc3cccn3-c3cccnc3)CC2)N1 (stereo unspecified),-18%,2%,/,/
O=C(N/N=C/C(Br)=C/c1ccccc1)c1ccccc1F,23µM*,12µM*,-17%,12%
Clc1ccc(CCNc2ncnc3nc[nH]c23)cc1,7.3µM*,12µM*,1%,7%
O=C(Cc1ccc(NC(=O)N2CCSc3ncccc32)cc1)NCc1ccccc1,?,?,-16%,8%
CCOC(=O)c1cc2c(ccn2C)n1CC(=O)N(Cc1ccccc1)c1ccccc1,?,23µM*,?,8%
CCc1ccc(NC(=O)CN2C(=O)C(c3ccc(F)cc3)=NC2(C)C)cc1,-15%,5%,0%,3%
CC(C)Oc1ccc(C(=O)N2CCN(c3nc4c(F)cc(F)cc4s3)CC2)cc1,?,-27%,2%,3%
O=C(NCCCN1CCOCC1)c1cc2nc(-c3ccco3)cc(C(F)(F)F)n2n1,0%,9%,-3%,-2%[0.0935 µM]
COc1ccc(-n2nc(C(=O)NCC(=O)NCCc3ccc(OC)c(OC)c3)c3ccccc3c2=O)cc1Cl,13µM*,?,/,-9%
CC(C)(C)C(=O)Nc1sc2c(c1-c1nc3ccccc3[nH]1)CCCC2,?,?,22µM*,-3%
COC(=O)C(CC(=O)c1ccc(Br)cc1)n1ccnc1 (stereo unspecified),1.3µM*,1.4µM*,0%,8%
COc1ccc(CCNC(=O)c2cc(Nc3ccccc3)nc3ccccc23)cc1OC,8.2µM*,9.2µM*,-8%,-3%
COc1ccc([C@H]2CC(=O)C=C(/C=C/c3ccccc3)C2)cc1OC,?,18µM*,-3%,5%
SMILES,TDP1 cell noCPT,TDP1 cell CPT,ClpP mod,TDP1 block
Cc1ccccc1/C=c1\s/c(=C\C(=O)C(C)(C)C)[nH]c1=O,10µM*,13µM*,1%,-2%
CC[C@H]1O[C@H](C)CC2=C1C(=O)OC(C)(C)O2,1%,2%,1%,/
O=C(NCCc1ccccc1)c1ccc(CSc2nc3cccnc3n2Cc2ccccc2)cc1,15µM*,?,4%,7%
CCOc1ccc(C(c2c(NC(=O)c3ccco3)sc(C)c2C)N2CCOCC2)cc1 (stereo unspecified),?,23µM*,?,4%
COCC(=O)Nc1c(C(=O)Nc2ccc(C)cc2)oc2ccccc12,?,7%,-3%,-1%
Cc1nc([N+](=O)[O-])c(SCC(N)=O)n1Cc1ccccc1,?,-2%,0%,0%
COc1ccc(C2=CC(=O)CC(c3ccc(F)cc3)C2)cc1 (stereo unspecified),-27%,?,-4%,/
C[C@@H]1C=CC(=O)O[C@@H]1c1ccc(Cl)cc1,7.3µM*,7.3µM*,-1%,/
Cc1ccc(NC(=O)C2CCCN(S(=O)(=O)c3cccc4cccnc34)C2)cc1Cl (stereo unspecified),?,?,-4%,1%
O=C(CSc1nnc(-c2ccccc2)c(-c2ccccc2)n1)NC1CCCC1,?,?,-2%,0%
CN(c1nc(-c2ccc(Br)cc2)cs1)C1CCS(=O)(=O)C1 (stereo unspecified),?,?,-2%,8%
CCCCn1c(=O)[nH]c(=O)c2c1nc(-c1ccccc1F)n2Cc1ccccc1OC,?,23µM*,1%,5%
COc1c(C)cccc1C(=O)NCc1ccc2c(c1)OCO2,-19%,-1%,/,/
O=C(CSc1c2c(nc3ccccc13)CCC2)Nc1ccc(F)cc1F,?,?,0%,2%
CC(=O)N1CCN(c2c(F)c(F)c(C(F)(F)F)c(F)c2F)CC1,15µM*,?,-3%,-4%
Cc1cccc(NC(NC(=O)Cc2ccccc2)C(Cl)(Cl)Cl)c1 (stereo unspecified),21µM*,18µM*,0%,3%
O=c1[nH]c2ccc(Cl)cc2c(-c2ccccc2)c1N1CCOCC1,-6%,-22%,-12%,8%
c1ccc(COc2cccc(-c3cc4nc(NCCc5ccncc5)ccn4n3)c2)cc1,13µM*,15µM*,5%,/
CC(C)CCN1CCN(Cc2ccoc2)CC1CCO (stereo unspecified),6%,7%,-4%,/
CCC(=O)c1ccc2c(c1)OCCO2,3%,-21%,-9%,1%
CN(C)CCN(C(=O)c1ccco1)c1nc2cc3c(cc2s1)OCCO3,3.7µM*,4.6µM*,0%,4%
FC(F)(F)c1cc(-c2cccs2)nc2cc(-c3cccs3)nn12,-25%,-10%,18%,/
O=C(CSc1ncnc2c1cnn2-c1ccccc1)NC1CCS(=O)(=O)C1 (stereo unspecified),8.2µM*,-28%,2%,1%

# Source: PubChem BioAssay
